# ChEMBL document CHEMBL3988442, “University of Dundee, Small-Polar-MMV Screening Library” (2021)
# Screen size: about 67,000 compounds; about 300 (0.45%) showed an effect of 50% or more. Many of the other results were omitted from the sample, so strong results are more common in it than they were.
# Molecular target: Polyketide synthase Pks13 (Mycobacterium tuberculosis (strain ATCC 25618 / H37Rv)) (UniProt I6X8D2)
# Experiment: Mycobacterium tuberculosis Polyketide synthase 13 Thioesterase (PKS13)
# Assay type: functional
# Parameters: scale not given: in the data most compounds retested in dose-response had high values
# Conditions: 30 µM
# Sequence of Polyketide synthase Pks13 (Mycobacterium tuberculosis (strain ATCC 25618 / H37Rv)) (I6X8D2 whole entry): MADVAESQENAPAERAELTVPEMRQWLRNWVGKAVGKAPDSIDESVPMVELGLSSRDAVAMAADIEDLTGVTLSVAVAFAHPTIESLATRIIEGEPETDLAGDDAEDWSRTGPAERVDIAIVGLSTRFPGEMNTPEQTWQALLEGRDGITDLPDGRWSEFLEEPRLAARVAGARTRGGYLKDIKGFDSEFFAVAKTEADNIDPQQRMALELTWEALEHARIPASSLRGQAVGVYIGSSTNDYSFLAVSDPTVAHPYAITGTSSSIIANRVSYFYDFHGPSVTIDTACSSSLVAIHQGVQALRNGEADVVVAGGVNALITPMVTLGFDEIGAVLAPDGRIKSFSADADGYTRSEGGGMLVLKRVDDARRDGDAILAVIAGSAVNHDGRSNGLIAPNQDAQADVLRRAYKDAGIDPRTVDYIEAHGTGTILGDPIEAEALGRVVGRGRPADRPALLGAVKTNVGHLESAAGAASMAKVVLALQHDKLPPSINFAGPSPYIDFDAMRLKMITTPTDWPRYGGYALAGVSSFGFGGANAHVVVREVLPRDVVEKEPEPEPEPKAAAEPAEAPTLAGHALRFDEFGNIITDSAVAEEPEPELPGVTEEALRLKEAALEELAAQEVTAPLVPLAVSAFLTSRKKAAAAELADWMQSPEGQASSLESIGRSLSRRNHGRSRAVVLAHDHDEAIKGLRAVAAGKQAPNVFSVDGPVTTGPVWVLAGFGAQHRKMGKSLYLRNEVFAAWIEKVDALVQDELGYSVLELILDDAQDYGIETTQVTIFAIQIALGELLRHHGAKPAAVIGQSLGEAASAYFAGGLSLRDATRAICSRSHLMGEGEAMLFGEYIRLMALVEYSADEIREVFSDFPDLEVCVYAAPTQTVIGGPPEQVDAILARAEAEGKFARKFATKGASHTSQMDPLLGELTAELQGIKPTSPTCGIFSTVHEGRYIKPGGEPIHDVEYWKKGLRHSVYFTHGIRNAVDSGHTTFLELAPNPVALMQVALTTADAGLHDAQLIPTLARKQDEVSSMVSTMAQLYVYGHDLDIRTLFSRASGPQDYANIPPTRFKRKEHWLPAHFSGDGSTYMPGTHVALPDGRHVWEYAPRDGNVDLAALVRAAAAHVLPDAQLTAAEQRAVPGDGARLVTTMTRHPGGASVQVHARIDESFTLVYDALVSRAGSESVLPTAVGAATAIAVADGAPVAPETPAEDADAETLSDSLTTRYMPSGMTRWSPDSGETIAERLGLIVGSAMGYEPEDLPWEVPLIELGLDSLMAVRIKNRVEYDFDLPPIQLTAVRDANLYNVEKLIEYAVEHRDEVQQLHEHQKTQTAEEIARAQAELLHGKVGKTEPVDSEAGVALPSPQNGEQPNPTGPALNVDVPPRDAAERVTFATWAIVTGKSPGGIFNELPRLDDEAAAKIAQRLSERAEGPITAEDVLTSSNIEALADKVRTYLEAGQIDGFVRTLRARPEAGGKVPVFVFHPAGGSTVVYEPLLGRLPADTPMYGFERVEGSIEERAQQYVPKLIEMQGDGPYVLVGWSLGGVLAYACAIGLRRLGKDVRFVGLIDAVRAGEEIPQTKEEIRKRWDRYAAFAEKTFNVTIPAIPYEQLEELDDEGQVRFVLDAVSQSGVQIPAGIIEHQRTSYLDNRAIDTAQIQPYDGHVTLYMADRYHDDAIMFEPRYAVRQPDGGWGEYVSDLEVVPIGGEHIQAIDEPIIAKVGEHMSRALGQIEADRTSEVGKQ
row,SMILES,Percent Effect
1,c1ccc(COC[C@H]2CC[C@H]3[C@H](CCN3c3ncccn3)O2)nc1,-8.11%
2,CNC(=O)[C@@]12CCO[C@@H]1CCN(S(=O)(=O)c1ccccc1F)C2,16.9%
3,CCCSCC(=O)N1C[C@H]2CC[C@@H]1CN(c1ncccn1)C2,-17%
4,CCOC(=O)CNC(=O)NCc1cc(C)n(-c2ccccc2OC)c1C,50%
5,CCc1cnc(N2CC[C@H]3[C@@H]2CCC(=O)N3CC2CCOCC2)nc1,88.2%
6,Cc1cc(CN(C)C(=O)c2ccc(N(C)C)nc2)no1,-10.8%
7,CC(=O)NC1CCCN(C(=O)NCc2ccc(-c3ccn[nH]3)cc2)C1 (configuration not stated),-5.89%
8,COC[C@H]1CC[C@H]2[C@H](CCN2S(=O)(=O)c2ccccc2)O1,4.33%
9,Cn1cc(Br)c(C(=O)NCCCn2cc(Br)cn2)n1,27.2%
10,CN1CCN(C(=O)[C@H]2C[C@H]3[C@H](CCN3Cc3nccs3)O2)CC1,-17.5%
11,COCCN1C[C@@H]2CN(c3ncccn3)C[C@@H]2C1=O,54.8%
12,O=C(c1cccc(F)c1)N1CC[C@H]2[C@H]1CCN2CC1CCOCC1,-17.7%
13,O=C(NC1CC1)[C@@H]1C[C@@H]2CCN(Cc3ccoc3)C[C@@H]2O1,-9.29%
14,Cc1cc(C)n(-c2nc(C(=O)NCCN3CCC(C)CC3)cs2)n1,51.2%
15,O=C(OCC1CCCN(C(=O)c2ccccc2)C1)c1cscn1 (configuration not stated),10.2%
16,COC[C@H]1CNC(=O)[C@@H]2CCN(Cc3ccc(F)cc3)CC[C@H]12,-30.6%
17,COC(=O)CNC(=O)c1sc(-c2ccc(Cl)s2)nc1C,51.9%
18,CC(C)OCc1ncn2c1CN(Cc1nccs1)CCC2,54.5%
19,O=C(N[C@@H]1CN(Cc2ccccc2)C[C@@H]2CCCO[C@@H]21)C1CC1,-12.9%
20,COc1cccc(N2CCN(C(=O)C(O)c3cccc(Cl)c3)CC2=O)c1 (configuration not stated),-13.9%
21,CC(=O)N1CC[C@H]2OCC[C@@]2(C(=O)NCCc2ccccn2)C1,-18.1%
22,CN1C[C@@H]2CN(C(=O)NCc3ccccc3)CCC[C@]2(C(=O)O)C1,-22.8%
23,CN(Cc1ccccn1)C1CCC[C@@H]2CN(CC3CC3)C[C@H]12 (some centres not stated),-21.9%

row,SMILES,Percent Effect
1,O=C(C1CC1)N1C[C@H]2CNC[C@@]2(C(=O)NCCCc2ccccc2)C1,-27.1%
2,COCCNc1nc2c(c(NCCc3cccs3)n1)CCNCC2,-17.6%
3,COCCN1C[C@H]2[C@@H](C1)N(C(=O)CCc1ccccc1)CC[C@H]2OC,-5.76%
4,COc1ccc(CC(C)Nc2cccc(SC)c2)cc1 (configuration not stated),57.2%
5,COc1ccc(CCNC(=O)C(C)Nc2ccc(C)c(C)c2)cc1 (configuration not stated),1.46%
6,O=c1[nH]c(N2CCCCC2)nc2nccc(-c3ccc4c(c3)OCO4)c12,-6.64%
7,CCOc1cc(/C=C/c2ncc(C(=O)O)s2)cc(Br)c1OC,17.1%
8,O=C(Nc1cccnc1)[C@H]1CN(C2CCCC2)C[C@H]2OCC[C@@H]12,-36.1%
9,Cc1cc(N2CCCC2c2cnccn2)ncn1 (configuration not stated),-32.2%
10,CSc1nccc(N2CCC3(CCCN(CC4CC4)C3)C2)n1 (configuration not stated),-0.995%
11,CC(=O)N1CCO[C@@H]2CN(C(=O)c3ccccc3)CC[C@@H]2C1,7.28%
12,CC1(c2[nH]ncc2C(N)=O)CCN(c2ncccn2)CC1,-9.79%
13,COc1cc(/C=C/c2ncc(C(=O)O)s2)cc(OC)c1,19.6%
14,Cc1cc(NC(=O)CN2CCC(N3CCNC3=O)CC2)on1,-25.3%
15,O=C(c1ccc(-n2ccnc2)cc1)N1CCN(c2cnccn2)CC1,64.5%
16,Cc1ccc(C(=O)N2CCN(c3ncnc4nc(N)ccc34)CC2)o1,65.6%
17,COc1cccc(CN2CCC3(COCc4cnc(N(C)C)nc43)C2)c1 (configuration not stated),111%
18,Cc1cc(CN2CC[C@@H]3O[C@@H](c4nnc(C)o4)C[C@H]3C2)no1,-7.21%
19,Cc1noc([C@@H]2CCO[C@@H]3CCN(Cc4cccs4)C[C@@H]32)n1,2.92%
20,Cc1nnc2n1CCN(C(=O)c1cc3cc(F)ccc3[nH]1)C2,-0.338%
21,CC(C)Nc1nc2c(cc1C(=O)NCC1CC1)CCN(C)CC2,90.8%
22,O=C(C[C@@H]1COC[C@H]2CN(C3CCC3)C[C@@H]12)NCc1cccnc1,0.641%
23,Cc1ccc2cc(CNCCCN3CCOCC3)c(=O)[nH]c2c1C,62.3%

row,SMILES,Percent Effect
1,O=C1CC(c2ccc(O)cc2)c2sc(C(=O)O)c(-c3ccccc3)c2N1 (configuration not stated),-18.2%
2,CCN(Cc1ccccc1)C(=O)c1cc(C2CCCN2C)ccn1 (configuration not stated),-15.7%
3,CC(=O)NCCNC(=O)c1cnc(-c2ccc(C)cc2C)s1,10.8%
4,O=C(NCc1cccc(F)c1)N1CCc2ncnc(NC3CC3)c2CC1,-9.48%
5,O=C(NCCCn1nc2ccccn2c1=O)NCc1ccccc1,2.17%
6,CNC(=O)N1C[C@H]2CC[C@@]3(N=C(c4ccccc4)NC3=O)[C@H]2C1,-17.2%
7,COC(=O)C(C)(C)NC(=O)c1cnc(C(C)(C)C)s1,-10.1%
8,Cc1cc(F)ccc1C(=O)N1C[C@@H]2COC[C@]2(CN(C)C)C1,-28.5%
9,CCOC1CCN(CCc2nc(-c3cccc(Cl)c3)no2)CC1,8.68%
10,Cc1oncc1C(=O)N1C[C@H](OCc2ccccn2)[C@H]2OCCC[C@H]21,-0.48%
11,CNC(=O)[C@H]1C[C@@H]2CN(Cc3ccc(C)cc3)C[C@H]1O2,-2.73%
12,O=S1(=O)C[C@@H]2[C@H](C1)N(Cc1ncc[nH]1)CCN2Cc1cccnc1,-6.48%
13,Cn1ccc(C(=O)NCc2cccc(CN3CCCC3)c2)cc1=O,56.3%
14,COc1ccc(CN2CC[C@H]3CO[C@H](CNC(=O)N(C)C)[C@H]3C2)cc1,-14.2%
15,COc1ccccc1CN1C(=O)O[C@@H]2CN(c3ccccn3)C[C@@H]21,4.73%
16,OCC1(CCOc2ccccc2)CCN(c2ccc(Cl)cn2)CC1,43.4%
17,Cn1cc(CN2C[C@@H]3COC[C@@H](C(=O)N4CCCCO4)[C@@H]3C2)cn1,-30.5%
18,CCOCC(=O)N1C[C@H]2CN(CC3CC3)C(=O)[C@H]2C1,-37.5%
19,Cc1cnc(N2CCC(c3ccccc3)CC2)nc1-c1ccnn1C,-31.6%
20,CC(C)c1cc(N2CCC[C@H](N)C2)n2nccc2n1,-7.75%
21,Cn1cc(CN2C[C@H]3CCC[C@@H](CNc4nccn4C)[C@H]3C2)cn1,-23.6%
22,CCC(C)NC(=O)c1ccc(-c2ccco2)[nH]c1=O (configuration not stated),7.06%
23,COC(=O)C(C)(C)NC(=O)c1cc2sc(N(C)C)nc2s1,52.3%

row,SMILES,Percent Effect
1,CC(C)c1cc(CN2CCC(CC(=O)O)CC2)no1,60.1%
2,Cc1cc(CN2CC[C@@H]3[C@@H](CCC(=O)N3CCc3c[nH]cn3)C2)oc1C,-32.9%
3,N#Cc1cccnc1N1CCCC(CO)(Cc2ccc(F)cc2)C1 (configuration not stated),-5.66%
4,CN(Cc1cncnc1)[C@@H]1CN(C(=O)C2CC2)[C@@H]2CCCO[C@H]12,-10.1%
5,CN(Cc1ccc(N2CCCCC2)cc1)Cc1noc(C(C)(C)C)n1,85.2%
6,COC(=O)CNC(=O)c1nc(Cl)sc1C(C)C,-1.24%
7,CC(=O)N1C[C@@H](c2ccsc2)[C@@H]2CN(Cc3ccccc3Cl)CC[C@@H]21,9.76%
8,CCS(=O)(=O)N1CCc2cc(C(=O)N(C)C)c(NCC3CC3)nc2CC1,-30.5%
9,O=C(c1cc2cc(F)ccc2[nH]1)N1CCC(Nc2ccc(F)cc2)CC1,70.6%
10,COCc1nc(C(=O)N2CCCC2c2ccncc2)cs1 (configuration not stated),-19.5%
11,COc1ccc(-n2nnnc2C(C)(C)Nc2ccc(C)cc2C)cc1,-14.4%
12,O=C(c1cnn(-c2ccccc2)c1)N1CCN(c2cnccn2)CC1,-16.8%
13,Cc1ccc(Cl)cc1NC(=O)C1CC(=O)N(Cc2ccccn2)C1 (configuration not stated),-5.88%
14,COCCc1noc(-c2cn(Cc3ccc(OC)cc3)nn2)n1,-2.84%
15,CC(C)(CO)CNC(=O)c1cc(-c2cc[nH]n2)n2ccccc12,67.2%
16,CS(=O)(=O)NC[C@]12COC[C@H]1CN(C(=O)c1ccncn1)C2,-5.6%
17,COc1ccc(CN2C[C@@H]3OCCN(c4ncccn4)[C@@H]3C2)cc1,-27.4%
18,O=C(O)c1ccc2ccc(N3CCN(CC4CC4)CC3)n2c1,9.49%
19,O=C(c1ccc(F)cc1)N1C[C@@H]2CN(c3ncccn3)C[C@@H]2C1,-16.8%
20,CN(C)C(=O)CN1C[C@@H]2CC[C@H](C1)N(C(=O)CCn1cncn1)C2,-4.82%
21,Cc1cc(NCCO)nc(-c2ccccc2O)n1,19.7%
22,Cc1cc(C)n(CCN(C)c2ccc(-c3nc(C4CC4)no3)cn2)n1,0.156%
23,Cc1nnsc1C(=O)N1CC[C@H](c2ccccc2)[C@@H]2[C@H]1CCCCN2C,56.9%

row,SMILES,Percent Effect
1,Cc1ncsc1C(=O)OCC1CCN(c2ccccc2)C1 (configuration not stated),30.2%
2,O=C(c1ccc(COc2ccc(Cl)cc2)o1)N1N=CCC1(O)C(F)(F)F (configuration not stated),73.2%
3,Cc1ccccc1CN1C[C@@H]2OCC(=O)N(CC(N)=O)[C@@H]2C1,-35.3%
4,CN(C)C(=O)CN1C[C@@H]2CC[C@H](C1)N(Cc1ccccc1OCCO)C2,-4.8%
5,Cc1cnc(N2CC[C@@H]3O[C@@H](COCC(=O)N(C)C)CC[C@@H]32)nc1,-4.2%
6,O=C1O[C@@H]2CN(c3ccncc3)C[C@@H]2N1CCCc1ccc(F)cc1,-35.8%
7,CCOC(=O)[C@@H]1[C@@H](c2ccccc2)CN2CCN(S(C)(=O)=O)C[C@H]12,-1.54%
8,O=C1CNc2ncnc(N3CCN(Cc4ccccc4)CC3)c2N1,-2.51%
9,CN(C)C[C@H]1C[C@@H](CO)CN(C(=O)c2cc(=O)[nH]c3cc(F)ccc23)C1,-20%
10,CCn1nnc(NCc2ccc(-c3ccc(Br)cc3)o2)n1,31.1%
11,Cc1ccsc1CN1CC[C@H]2OCC[C@@]2(C(=O)N2CCCO2)C1,-17.7%
12,c1ccc2c(c1)CCN(c1ncnc3sc4c(c13)CCNC4)C2,-23.8%
13,CSc1ccc2cc(CN(C)CCc3cn[nH]c3)c(=O)[nH]c2c1,-13.1%
14,CCc1ncc2c(n1)CN(CC1CCCCO1)CC2 (configuration not stated),78.1%
15,CC(=O)N1CCCN(C(=O)NC(C)c2csc3ccccc23)CC1 (configuration not stated),-15.4%
16,CN(CCC(F)(F)F)C(=O)c1nc(S(C)(=O)=O)n2ccccc12,-23%
17,Cc1ccnc(OC[C@]23COC[C@H]2CN(C(=O)c2ncccn2)C3)n1,64%
18,CN(C)c1ccc(CN2C[C@H]3CC[C@@H]2CN(C2CCOCC2)C3)cn1,-33%
19,O=C(NC1CCCC1)[C@@H]1CN(Cc2nccs2)C[C@H]2OCC[C@H]21,-23.6%
20,O=C1[C@H]2CN(c3ncccn3)C[C@H]2CN1CCN1CCCC1,-2.18%
